Laboratory results taken from PubChem BioAssay (EPA / NIEHS).
Activity calls are given as the source filed them. How the source made its calls: active means hit-call score of the fitted dose curve at least 0.9, where 1 is the maximum; inconclusive means response in the unintended direction; inactive means score below 0.9.

system: rat Monoamine Oxidase, MAO-A, Central (MAOAC), gene 29253; experiment: NVS_ENZ_rMAOAC: NovaScreen (NVS) Enzymatic Assay for rat Monoamine Oxidase, MAO-A, Central (MAOAC) (AID 2283243);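 further: potency refers to inhibition seen as signal drop below DMSO baseline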
Procedure: NVS_ENZ_rMAOAC is a biochemical, single-readout assay that uses extracted gene-proteins from Rat brain in a tissue-based cell-free assay. Measurements were taken 1.5 hours after chemical dosing in a 96-well plate.NVS_ENZ_rMAOAC is one of one assay component(s) measured or calculated from the NVS_ENZ_rMAOAC assay. It is designed to make measurements of enzyme activity, a form of enzyme reporter, as detected with scintillation counting signals by Lysate-based radiodetection technology.Data from the assay component NVS_ENZ_rMAOAC was analyzed into 1 assay endpoint. This assay endpoint, NVS_ENZ_rMAOAC, was analyzed in the positive analysis fitting direction relative to DMSO as the negative control and baseline of activity. Using a type of enzyme reporter, loss-of-signal activity can be used to understand changes in the enzymatic activity as they relate to the gene Maoa. Furthermore, this assay endpoint can be referred to as a primary readout, because this assay has produced multiple assay endpoints where this one serves a enzymatic activity function. To generalize the intended target to other relatable targets, this assay endpoint is annotated to the oxidoreductase intended target family, where the subfamily is monoamine oxidase.
Binding assays used specific radioligands (tritiated, iodinated) with non-radioactive competitive displacement ligands in agonist or antagonist protocols (as indicated) and various reference compounds and inhibitors to titrate specific binding to receptors and transporters. Most enzyme assays (CYPs, kinases, phosphatases, proteases, HDACs) used recombinant protein and specific substrates (fluorescence mostly, some colorimetric and radioactive) and inhibitors, followed by a biochemical separation of substrate and product. All assays for the biochemical HTS were initially run in duplicate at a single concentration (10 uM for CYP450 assays and 25 uM for all others). […] Each assay was run with positive and negative controls, and concurrent controls on every plate. The follow-up (secondary) screen tested active chemical-pairs in concentration series, as well as a few additional assays not tested in the primary screen, some selected negative inactives, and several cases re-run in the concentration series for confirmatory purposes.

Compound	AC50	outcome
Clc1ccc2c(Cl)ccnc2c1	20.8 µM (active)	
CCNc1nc(N)nc(Cl)n1	37.6 µM (active)	
CCCCC(CC)C(=O)OCCOCCOCCOC(=O)C(CC)CCCC (stereo not given)		inactive
CCOC(=O)[C@H](C)Oc1ccc(Oc2nc3ccc(Cl)cc3o2)cc1	17.4 µM (active)	
CN1CCN(Cc2cc(-c3ccc4[nH]c(=O)oc4c3)co2)[C@@H](c2ccc(F)cc2)C1	22 µM (active)	
Oc1ccc(C(c2ccc(O)cc2)C(Cl)(Cl)Cl)cc1		inactive
COC(=O)COc1ccc(Cl)cc1Cl	13.7 µM (active)	
CCCCCCCCCCCCCCCC[N+](C)(C)Cc1ccccc1		inactive
CCCCCCCCCCCCCCCCO		inactive
COc1ccc2nc(N)sc2c1	9.33 µM (active)	
CCOC(=O)CC(CC(=O)OCC)(OC(C)=O)C(=O)OCC	25 µM (active)	
Oc1ccc(Nc2ccccc2)cc1	17.7 µM (active)	
CNC(=O)Oc1cc(C)c(SC)c(C)c1	14 µM (active)	
Oc1cc2ccccc2c2ccccc12	1.2 µM (active)	
CSc1ccc(O)cc1C	15.7 µM (active)	
CCCCCCc1ccc(O)cc1O	16.5 µM (active)	
O=C(O)c1cc(N=Nc2ccc(S(=O)(=O)Nc3ccccn3)cc2)ccc1O		inactive
N#CSCSc1nc2ccccc2s1	45.9 µM (active)	
O=c1c2ccccc2oc2ccccc12	7.58 µM (active)	
CN(C)c1ccc(N=NS(=O)(=O)O)cc1		inactive

Compound	AC50	outcome
CC(=O)Nc1ccc(N=Nc2cc(C)ccc2O)cc1	0.0709 µM (active)	
c1ccc2c(c1)ccc1ncccc12	2.35 µM (active)	
O=C(O)c1cccc(C[C@@H]2COc3ccc(OCc4nc5cc(F)ccc5s4)cc3[C@@H]2O)c1	21 µM (active)	
CN(C)c1ccc(C(=C2C=CC(=[N+](C)C)C=C2)c2ccc(N(C)C)cc2)cc1	25 µM (active)	
O=C(c1ccccc1)c1ccc(O)cc1O	21 µM (active)	
Cc1ccc(N)c([N+](=O)[O-])c1	8.62 µM (active)	
CCCCCCCC(=O)OCC	37.3 µM (active)	
Oc1ccc(/C=C/c2cc(O)cc(O)c2)cc1	1.58 µM (active)	
Nc1ccc(Cl)c([N+](=O)[O-])c1	12.8 µM (active)	
Oc1cccc2c(O)cccc12	25 µM (active)	
Clc1cc(Cl)c2c(c1)N=C1CCCCCN1C2	8.08 µM (active)	
Oc1ccc2c(c1)-c1ccccc1C2	0.743 µM (active)	
Nc1nc(N)c2nc(CNc3ccc(C(=O)N[C@@H](CCC(=O)O)C(=O)O)cc3)cnc2n1	0.889 µM (active)	
CCN(CC)c1ccc2c(C)cc(=O)oc2c1	8.36 µM (active)	
CCOC(=O)C(C)Oc1ccc(Oc2nc3ccc(Cl)cc3o2)cc1 (stereo not given)		inactive
Nc1cccc2c(N)cccc12	25 µM (active)	
CCCOc1sc(C(=O)N2CCC(c3cc(CN)ccc3F)CC2)c(C)c1Br	0.439 µM (active)	
CCOc1ccc2c(c1)C(C)=CC(C)(C)N2	16.6 µM (active)	
C=CC(=O)OCCN(CC)CC		inactive
CC=Cc1ccc(OCC)c(O)c1	20.3 µM (active)	
